This is part of a sample that, as a whole, favours compounds with a hit. Of some 79,000 tested, about 15% had one in any assay. Activity calls are given as the source filed them. Cut-off read from the data, not from the text of the source: active = growth inhibition above about 70%; inactive = the rest.
Legend:
[1] = NCI Yeast Anticancer Drug Screen. Data for the rad52 strain (AID 147);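 note: 0% = growth of vehicle-treated control cultures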; conditions: S. cerevisiae rad52 mutant growth inhibition, stronger effect = higher value
Method in brief: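 Compounds are applied to a genetically defined yeast strain lacking normal DNA damage repair, and inhibition of growth is expressed relative to cultures given vehicle only.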

[2] = NCI Yeast Anticancer Drug Screen. Data for the wt1 strain (AID 149);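 note: 0% = growth of vehicle-treated wt1 cultures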; conditions: S. cerevisiae wt1 strain (SPY 50644) growth inhibition, stronger effect = higher value
Method in brief: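 Compounds are added to wt1 yeast cultures. Growth is then measured. Inhibition is expressed relative to vehicle-treated controls.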

[3] = NCI Yeast Anticancer Drug Screen. Data for the rad50EPP+ strain (AID 151);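 note: 0% = growth of vehicle-treated control cultures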; conditions: S. cerevisiae rad50 mutant strain, stronger effect = higher value
Method in brief: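 Compounds were applied to the rad50EPP+ yeast strain, which bears a defined DNA repair alteration, and growth inhibition was determined relative to vehicle-treated cultures.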

[4] = NCI Yeast Anticancer Drug Screen. Data for the mgt1 strain (AID 153); conditions: S. cerevisiae mgt1 mutant growth inhibition, stronger effect = higher value
Method in brief: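 Strain: mgt1 yeast, one of a set carrying defined DNA damage repair or cell cycle control alterations. Compound-treated growth compared with vehicle.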

[5] = NCI Yeast Anticancer Drug Screen. Data for the rad50 strain (AID 155);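 note: 0% = growth of vehicle-only cultures of the same strain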; conditions: S. cerevisiae rad50 strain growth inhibition, stronger effect = higher value
Method in brief: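 Inhibition values express reduced yeast growth in compound-treated cultures relative to vehicle-treated controls.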

[6] = NCI Yeast Anticancer Drug Screen. Data for the mec2-1 strain (AID 157); conditions: S. cerevisiae mec2-1 strain, stronger effect = higher value
Method in brief: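 Strain: mec2-1 (DNA repair/cell cycle alteration). Compound exposure, then growth measured; inhibition expressed relative to vehicle.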

[7] = NCI Yeast Anticancer Drug Screen. Data for the rad14 strain (AID 159);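 note: 0% = growth of vehicle-treated control cultures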; conditions: S. cerevisiae rad14 strain growth inhibition, stronger effect = higher value
Method in brief: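 A mutant yeast strain defective in DNA damage repair is treated with compound; inhibition of its growth is scored against untreated, vehicle-exposed cultures.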

[8] = NCI Yeast Anticancer Drug Screen. Data for the sgs1 mgt1 strain (AID 161);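 note: 0% = growth of cultures given vehicle only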; conditions: S. cerevisiae sgs1 mgt1 strain, stronger effect = higher value
Method in brief: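 Inhibition of yeast growth, normalised to vehicle-treated controls, is reported for a strain bearing genetic alterations in DNA damage repair.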

[9] = NCI Yeast Anticancer Drug Screen. Data for the CLN2oe strain (AID 163);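 note: 0% = growth of vehicle-only control cultures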; conditions: S. cerevisiae CLN2oe strain, stronger effect = higher value
Method in brief: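 Growth of a genetically modified yeast strain is measured after compound exposure and compared with cultures given vehicle alone.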

[10] = NCI Yeast Anticancer Drug Screen. Data for the cln2 rad14 strain (AID 165);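 note: 0% = growth equal to vehicle treated cultures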; conditions: S. cerevisiae cln2 rad14 strain, stronger effect = higher value
Method in brief: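 Compounds are applied to the cln2 rad14 yeast strain, and growth is then compared with that of vehicle-treated cultures to give inhibition.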

[11] = NCI Yeast Anticancer Drug Screen. Data for the bub3 strain (AID 167); conditions: S. cerevisiae bub3 mutant strain, stronger effect = higher value
Method in brief: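 Steps: expose the mutant yeast strain to compound; grow alongside vehicle-treated cultures; measure growth; express inhibition against the vehicle cultures.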

[12] = NCI Yeast Anticancer Drug Screen. Data for the wt2 strain (AID 169);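 note: 0% = growth of vehicle-treated yeast cultures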; conditions: S. cerevisiae wt2 strain growth inhibition, stronger effect = higher value
Method in brief: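 This strain belongs to a panel of yeast strains with defined genetic alterations in DNA damage repair or cell cycle control. Compounds are applied, and growth inhibition is measured against vehicle-treated cultures.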

[13] = NCI Yeast Anticancer Drug Screen. Data for the mlh1 strain (AID 171);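 note: 0% = growth of vehicle-treated control cultures of the same strain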; conditions: S. cerevisiae mlh1 strain growth inhibition, stronger effect = higher value
Method in brief: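 Growth of the mutant yeast strain after compound exposure, expressed as inhibition relative to vehicle-only controls.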

[14] = NCI Yeast Anticancer Drug Screen. Data for the sgs1 strain (AID 173);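 note: 0% = growth of vehicle-only control cultures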; conditions: S. cerevisiae sgs1 mutant, stronger effect = higher value
Method in brief: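 Growth of a yeast strain bearing a defined genetic alteration is measured after compound treatment. Inhibition is expressed relative to vehicle-only controls.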

[15] = NCI Yeast Anticancer Drug Screen. Data for the mlh1 rad18 strain (AID 175); conditions: S. cerevisiae mlh1 rad18 strain growth inhibition, stronger effect = higher value
Method in brief: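 Read-out is yeast growth inhibition, calculated against vehicle-only controls. The compound was applied to a strain engineered with DNA damage repair alterations.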

[16] = at 5.0 µM (retest, dose inferred, filed as 0.5)
[17] = at 50.0 µM (retest, dose inferred, filed as 5.0)

Measured: growth inhibition

O=C(CCCN1CCC(O)(c2ccc(Cl)cc2)CC1)c1ccc(F)cc1
active: [5]; [17] 99% | [5]; at 50.0 µM 82.8% | [6]; [17] 100% | [6]; at 50.0 µM 77.7% | [7]; at 11.0 µM 78% | [7]; at 33.0 µM 83% | [7]; at 100.0 µM 86% | [8]; [17] 100% | [8]; at 50.0 µM 91.4% | [10]; [17] 99% | [10]; at 50.0 µM 70.8% | [11]; [17] 99% | [15]; [17] 99%
inactive: [1]; at 1.2 µM 13% | [1]; at 3.7 µM 6% | [1]; at 11.0 µM 27% | [1]; at 33.0 µM 31% | [1]; at 100.0 µM 38% | [2]; at 1.2 µM 0% | [2]; at 3.7 µM 7% | [2]; at 11.0 µM 13% | [2]; at 33.0 µM 23% | [2]; at 100.0 µM 14% | [3]; at 1.2 µM -3% | [3]; at 3.7 µM -4% | [3]; at 11.0 µM -6% | [3]; at 33.0 µM -6% | [3]; at 100.0 µM 0% | [4]; at 1.2 µM 17% | [4]; at 3.7 µM 30% | [4]; at 11.0 µM 40% | [4]; at 33.0 µM 58% | [4]; at 100.0 µM 65% | [5]; at 1.2 µM 24% | [5]; at 3.7 µM -8% | [5]; [16] 58% | [5]; at 11.0 µM 69% | [5]; at 33.0 µM 64% | [5]; at 100.0 µM 69% | [6]; at 1.2 µM 19% | [6]; at 3.7 µM 19% | [6]; [16] 33% | [6]; at 11.0 µM 29% | [6]; at 33.0 µM 36% | [6]; at 100.0 µM 41% | [7]; at 1.2 µM 50% | [7]; at 3.7 µM 69% | [8]; [16] 60% | [9]; at 1.2 µM 27% | [9]; at 3.7 µM 31% | [9]; at 11.0 µM 37% | [9]; at 33.0 µM 44% | [9]; at 100.0 µM 49% | [10]; [16] 43% | [11]; at 1.2 µM 38% | [11]; at 3.7 µM 41% | [11]; [16] 48% | [11]; at 11.0 µM 39% | [11]; at 33.0 µM 51% | [11]; at 50.0 µM 66.2% | [11]; at 100.0 µM 59% | [12]; at 1.2 µM 0% | [12]; at 3.7 µM 21% | [12]; at 11.0 µM 18% | [12]; at 33.0 µM 24% | [12]; at 100.0 µM 24% | [13]; at 1.2 µM 11% | [13]; at 3.7 µM 16% | [13]; at 11.0 µM 27% | [13]; at 33.0 µM 34% | [13]; at 100.0 µM 44% | [14]; at 1.2 µM 15% | [14]; at 3.7 µM 23% | [14]; at 11.0 µM 46% | [14]; at 33.0 µM 43% | [14]; at 100.0 µM 52% | [15]; [16] 35% | [15]; at 50.0 µM 66%

CSC(=S)N/N=C(\C)c1cccc(C)n1
active: [1]; at 100.0 µM 97% | [2]; at 100.0 µM 99% | [3]; at 100.0 µM 98% | [4]; at 100.0 µM 98% | [5]; at 33.0 µM 93% | [5]; [17] 99% | [5]; at 50.0 µM 99.4% | [5]; at 100.0 µM 98% | [6]; [17] 99% | [6]; at 50.0 µM 99.4% | [6]; at 100.0 µM 98% | [7]; at 100.0 µM 98% | [8]; [17] 99% | [8]; at 50.0 µM 99.3% | [9]; at 100.0 µM 97% | [10]; [17] 98% | [10]; at 50.0 µM 99.2% | [11]; [17] 99% | [11]; at 50.0 µM 99.2% | [11]; at 100.0 µM 98%
inactive: [1]; at 1.2 µM -3% | [1]; at 3.7 µM -5% | [1]; at 11.0 µM -8% | [1]; at 33.0 µM 47% | [2]; at 1.2 µM -4% | [2]; at 3.7 µM -7% | [2]; at 11.0 µM -4% | [2]; at 33.0 µM 19% | [3]; at 1.2 µM -3% | [3]; at 3.7 µM -3% | [3]; at 11.0 µM -3% | [3]; at 33.0 µM 5% | [4]; at 1.2 µM -7% | [4]; at 3.7 µM -11% | [4]; at 11.0 µM -10% | [4]; at 33.0 µM 39% | [5]; at 1.2 µM -4% | [5]; at 3.7 µM 2% | [5]; [16] -6% | [5]; at 11.0 µM 11% | [6]; at 1.2 µM -6% | [6]; at 3.7 µM -13% | [6]; [16] 28% | [6]; at 11.0 µM -10% | [6]; at 33.0 µM 62% | [7]; at 1.2 µM -8% | [7]; at 3.7 µM 6% | [7]; at 11.0 µM -5% | [7]; at 33.0 µM 44% | [8]; [16] 23% | [9]; at 1.2 µM -24% | [9]; at 3.7 µM -24% | [9]; at 11.0 µM -15% | [9]; at 33.0 µM 21% | [10]; [16] 59% | [11]; at 1.2 µM -14% | [11]; at 3.7 µM -20% | [11]; [16] 19% | [11]; at 11.0 µM 9% | [11]; at 33.0 µM 34%
